Source: PubChem
The list is not random: actives were taken first. Their share in the collection is about 21%.
CHX counter – affects cycloheximide protein synthesis inhibition readout, counter-screen; cell reporter, cycloheximide protein synthesis inhibition counterscreen; max response, %; hit rate 12% among 300,000; AID 2314; in the data active = max response mostly above about 13%, no sharp cut-off; inactive = mostly below about 14%; note: read at 38.3 µM for the half of the compounds with a filed dose; 0% is about no effect
Pf growth 96h – inhibits malaria parasite growth, 96 h. P. falciparum luciferase reporter growth, 96 h. Potency, µM (highest dose often 28.7 µM), for the others: top-dose activity change, negative = inhibition, actives largely listed as inhibitors. hit rate 6.9% among 320,000; note: potency is the fitted concentration of half-maximal effect; % is set by controls: 0 for no effect and ±100 for the full control effect
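Infected RBCs, 2% Hct / 0.05% parasitemia final; luciferase-reporter P. falciparum; cpd 96 h, 37 C, 5% CO2; luciferase detection reagent; luminescence.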
NS1 function inh – influenza NS1 inhibition. Potency, µM (top dose mostly 46.1 µM), inactives show at the top dose activity, positive = more growth. hit rate 0.4% among 270,000; calls by dose curve; note: potency is the fitted concentration of half-maximal effect; actives are rising curves; nearly all actives have a fitted effect of over 50% in size
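S. cerevisiae expressing influenza A NS1, grown in glucose, washed, then diluted 1:100 into pH 6.0 -URA galactose medium with 23 nl compound. Growth recovery read as OD600; NS1-free strain serves as control.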
Pf growth 48h – inhibits P. falciparum growth in the first generation, 48 h; Potency, µM (top dose mostly 28.7 µM), without a hit: top-dose activity change, negative = inhibition, usual class: inhibitors; AID 504832; P. falciparum luciferase growth in erythrocytes, 48 h; hit rate 5.9% among 310,000; note: potency is the fitted concentration of half-maximal effect; % is set by controls: 0 for no effect and ±100 for the full control effect
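Cell-based growth assay: transgenic P. falciparum expressing firefly luciferase, cultured in red cells within RPMI 1640 containing 0.5% w/v Albumax, 24 mM bicarbonate and gentamycin. A drop in luciferase activity indicates inhibition.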
Shiga toxin inh – Shiga toxin inhibition; Vero cells, Shiga toxin protein synthesis inhibition reporter; inhibition, % at 38.7 µM; hit rate 9.2% among 290,000; AID 2315; in the data active = inhibition mostly above about 28%, no sharp cut-off; inactive = mostly below about 43%; note: 0% is about no effect
Active calls of the source: *; i = inactive; ? = inconclusive; nt = not tested or not shown; + = active, no number; ! = a repeat was not active; [ ] = remark or other dose. Unless noted, calls come from the whole dose curve; as a rule, active = well fitted inhibition curve with a large enough effect; inconclusive = small, poorly fitted or top-dose-only effect, or another doubt; inactive = no such curve, though single readings can be large or run the other way.

SMILES	CHX counter	Pf growth 96h	NS1 function inh	Pf growth 48h	Shiga toxin inh
Cn1c(=O)c2[nH]c(COc3ccc(C(C)(C)C)cc3)nc2n(C)c1=O	-1.1	34.4%	-2.8%	3.7%	-2.0
CN(c1ccc(C(=O)Nc2ccc3c(c2)OCO3)cc1)S(C)(=O)=O	33.2*	99.5%	3.8%	65.6%	61.8*
N/C(=N\OC(=O)CC1CCCCC1)c1ccncc1	16.6*	?	1.5%	16.8%	58.3*
CC(C)(C)c1ccc(C(=O)Nc2ccccc2NC(=O)c2ccco2)cc1	20.2*	2.2%	-0.2%	?	29.4*
Cc1onc(-c2ccccc2Cl)c1C(=O)N1CCCCC1C (centres undefined)	0.9	?	-2.0%	11.5%	3.2
COc1cn(-c2ccccc2)nc1C(=O)NCc1ccc(C)cc1	8.7	8.28µM*	-80.8%	?	31.6
COC(=O)[C@H]1CC=C[C@H]2CCN(Cc3ccc(Cl)c(Cl)c3)C(=O)[C@@H]12	-4.0	nt	nt	nt	i
N/C(Cc1ccccc1)=N\OC(=O)c1cccc2ccccc12	28.7*	4.65µM*	-55.1%	3.29µM*	63.9*
CCOC(=O)c1cc(-c2ccccc2)sc1NC(=O)C(C)OC(=O)c1ccncc1 (centres undefined)	-2.3	-39.7%	-4.5%	39.3%	0.2
COc1ccc(C2/C=C\CN(CC(C)C)C(Cc3ccccc3)C(=O)N2Cc2ccc(F)cc2)cc1 (centres undefined)	98.8*	nt	nt	nt	126.0*
CC(C)OCCOc1ccc2oc(-c3ccco3)cc(=O)c2c1	19.5*	19.8%	-22.7%	?	27.1
COC(=O)c1ccc(OCC2c3cc(OC)c(OC)cc3CCN2C(=O)C2CC2)cc1 (centres undefined)	1.6	?	-4.9%	11.7µM*	1.3
CCN(CCCNC(=O)CCC(=O)N1CCOc2ccccc21)Cc1ccccc1	1.3	?	-11.6%	-9.1%	-3.7
Cn1nccc1C(=O)NC1CCCc2c1cnn2-c1ccc(C(C)(C)C)cc1 (centres undefined)	10.6	-14.4%	-50.5%	-20.6%	10.1
Cc1cccc2sc(NC(=O)C3CCCO3)nc12 (centres undefined)	32.3*	?	-9.1%	145.0%	110.8*
C#CCOCCOCCOCCNc1nc(N2CCN(C(=O)[C@H](CCC(=O)O)n3cc(C(N)[C@H](C)CC)nn3)CC2)nc(N2CCN(C(=O)[C@H](Cc3ccc(O)cc3)n3cc(C(N)[C@H](C)CC)nn3)CC2)n1 (some centres undefined)	-1.6	7.1%	6.4%	0.0%	-4.1
Cc1cc(N/N=C/c2ccncc2)nc2ccccc12	13.7	?	0.3%	?	49.5*
CN(C)CCCN(C(=O)COc1ccccc1)c1nc2cc3c(cc2s1)OCO3	11.0	?	1.6%	?	19.7
COc1cc(OC)cc(C(=O)Nc2ccc(C(=O)NCC3CCCO3)cc2)c1 (centres undefined)	-0.9	?	1.9%	?	-10.3
CSc1cccc(NC(=O)Nc2ccc(Cl)cc2)c1	12.4	?	-18.4%	?	28.2
COc1cccc(OCCNc2cc(N3CCOCC3)ccc2[N+](=O)[O-])c1	44.0*	0.415µM*	7.4%	14.6%	21.9
C/C=C(\C)C(=O)Nc1cccc(C2=NOC3(C2)C[C@H](C(N)=O)N(C(=O)C(c2ccccc2)c2ccccc2)C3)c1 (some centres undefined)	-1.1	11.7µM*	-33.7%	9.28µM*	25.1
CC(=O)N1N=C(c2cccs2)CC1c1ccc(Br)cc1 (centres undefined)	31.7*	3.5%	-39.8%	-2.3%[0.00184 µM]	32.5
O=C(NC1CCCCC1)C1CN(S(=O)(=O)c2ccccc2)CCN1S(=O)(=O)c1ccccc1 (centres undefined)	1.0	11.7µM*	-1.7%	-9.4%	16.3
O=C(O)c1ccccc1OC(=O)C12CC3CC(CC(C3)C1)C2	-4.8	174.9%	1.4%	-1.6%	-6.4
SMILES	CHX counter	Pf growth 96h	NS1 function inh	Pf growth 48h	Shiga toxin inh
CCNc1c(NC(=O)c2ccc3c(c2)OCO3)c(=O)oc2ccccc12	10.0	?	1.2%	19.1%	1.3
C/C=C/C(=O)Nc1cccc(C2=NOC3(C2)C[C@@H](C(N)=O)N(C(=O)C(c2ccccc2)c2ccccc2)C3)c1 (some centres undefined)	-1.2	13.1µM*	-11.2%	11.7µM*	-6.2
O=C(c1cc(-c2cccs2)on1)N1CCOCC1	36.9*	?	0.5%	221.4%	104.4*
Cc1cccc(-n2ncc3c(NCc4cccnc4)ncnc32)c1	46.5*	108.4%	-4.5%	91.1%	76.6*
COc1ccc(CCNC(=O)NC23CC4CC(CC(C4)C2)C3)cc1	30.2	nt	-13.4%	-2.9%	62.1
O=C(c1nnc(Cc2ccc(Cl)cc2)o1)N1CCc2ccccc2C1	-5.7	-13.5%	-63.5%	34.3%	-9.7
CC(C)(C)c1ccc(C(=O)Nc2ccc([N+](=O)[O-])cn2)cc1	58.1*	-4.4%	9.0%	103.9%	76.1*
COc1ccccc1N1CCN(C(=O)c2cc(-c3ccccc3O)on2)CC1	1.4	-3.4%	-5.1%	?	2.4
CC1=C(C(N)=O)C(c2ccccc2[N+](=O)[O-])n2ncnc2N1 (centres undefined)	-4.6	211.4%	-1.2%	nt	0.6
N#CCc1ccc(Oc2ncccn2)cc1	6.7	30.1%	8.2%	31.3%	3.4
COc1ccc(Nc2c(-c3ccc(C)cc3)nc3cnccn23)cc1	6.5	-2.6%	nt	0.0%	10.2
COCCSc1nnc(NC(=O)CSc2ccccc2)s1	7.7	13.3%	-47.0%	3.2%	-9.0
CC#CCN1c2ccccc2[C@]23C[C@@H](C(=O)OC)N(C(=O)c4ccco4)C2=NC(C(=O)OC)=C(C(=O)OC)[C@H]13	-4.5	63.2%	-8.5%	31.8%	1.5
CC(C)(C)N=C1NN=C(c2cc3ccccc3o2)CS1	29.6*	?	-0.3%	-86.5%	85.7*
CCOC(=O)c1ccc(-c2c(-c3ccc4c(c3)OCO4)noc2-c2ccsc2)cc1F	-1.5	?	-4.3%	?	-3.5
CC(C)(C)c1cc(CN2CCOCC2)c(C(=O)O)o1	-1.7	3.29µM*	2.2%	10.8%	-6.1
COc1ccc(-c2sc3ccc(OC)cc3c2-c2ccc(OC)c(F)c2)cc1	nt	-15.2%	nt	?	nt
O=C(COC(=O)C1CC2C=CC1C2)NCCc1ccccc1 (centres undefined)	20.4*	-8.9%	-4.3%	21.7%	24.8
Cc1cc(NC(=O)c2ccc(Cl)cc2)n(-c2ccccc2)n1	-3.0	4.5%	-4.2%	2.4%	-5.6
C/C=C/c1ccc(OCC(=O)O)c(OC)c1	-2.6	9.3%	5.5%	-1.8%	-7.8
COC(=O)C1=C(c2ccc3ccccc3c2)C[C@@H]2CC[C@H]1N2C(=O)N1CCC(C)CC1	nt	?	nt	9.28µM*	nt
Cc1ccc2c(CC(=O)OCC(=O)N(CC(C)C)c3c(N)n(Cc4ccccc4)c(=O)[nH]c3=O)coc2c1	nt	-14.7%	nt	?	nt
NS(=O)(=O)OCCCc1ccccc1	-5.5	-15.7%	16.8%	37.8%	-12.3
COc1ccccc1/C=N/NC(=O)CN(C1=NS(=O)(=O)c2ccccc21)c1ccccc1	-3.8	0.147µM*	-16.3%	0.8%	23.1
